Shown are actives, neighbours in structure and some others; about 5.9% of the full set was active somewhere.
GAA850 FXN act – FXN promoter activators, primary screen, cell-based, luciferase luminescence, HEK293 lucGAA850 | HEK293 lucGAA850 FXN promoter luciferase reporter, 24 h; percent of 10 µM SAHA response | activation, % at 6 µM | 360,000 compounds, 0.56% hits | AID 540364, 2011;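 active = activation above the average of all compounds screened plus 3 SD, cutoff fixed separately per campaign, cut at about 7.5% in these data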;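 note: 0% = DMSO wells and 100% = 10 µM SAHA wells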
HSP90 inh – HSP90 inhibitors, primary screen, cell lysate, luminescence; 290,000 compounds, 0.91% hits; Heat shock protein HSP 90 (rabbit reticulocyte lysate; luciferase refolding); inhibition, % at 5.6 µM; AID 1789, 2009; Rabbit reticulocyte lysate, luciferase refolding luminescence, 3 h;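 active = inhibition above the screen-wide mean plus 3 SD, computed separately per campaign, cut at about 16% in these data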;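 note: 0% = DMSO wells and 100% = 60 µM geldanamycin wells; inhibitors lower the luminescence because luciferase stays unfolded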
HSF1 inhib – HSF1 inhibitors in luciferase reporter cells, primary screen, cell-based, NIH3T3, luminescence. NIH3T3-HGL HSE-luciferase, MG132-induced, luminescence 8 h; hits give low values. activity change, negative = inhibition, % at 7.5 µM (by protocol). 300,000 compounds, 0.77% hits. AID 2098, 2009;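 active = more than half of replicate wells show activity change below -50%, luminescence cut by over half; inconclusive = some wells, but at most half, below -50%; inactive = no replicate well below -50%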;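 note: luciferase reports HSF-1 transcriptional activity via heat shock element; 0% = median of DMSO wells and -100% = zero luminescence signal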
HSF-1 act – HSF-1 activators, primary screen, NIH3T3-HGL cells, MG132 stress, luminescence, single point; 300,000 compounds, 1.7% hits; NIH3T3-HGL HSF-1 luciferase reporter, 8 h; 100% = twice DMSO control signal; activation, % at 9 µM;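 active = mean replicate activation of at least 50% with a set share of replicates each reaching 50%; inconclusive = only one of those two conditions met; inactive = mean below 50% and too few replicates reaching it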;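 note: 0% = median of the neutral control wells and 100% = twice that signal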
NR0B1 inh – DAX1 (NR0B1) inhibitors, primary screen, cell-based, HEK293, Gal4-DAX1, luciferase luminescence | 340,000 compounds, 0.99% hits | AID 504766, 2011 | Nuclear receptor subfamily 0 group B member 1 (Homo sapiens), P51843 | inhibition, % at 6.75 µM | HEK293 Gal4-DAX1 luciferase reporter;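 active = inhibition above the mean over all tested compounds plus 3 SD, cut at about 4.2% in these data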;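 note: 0% = DAX1-transfected cells with DMSO and 100% = empty-vector control cells with DMSO; inhibition shows as a rise in luminescence from relieved DAX1 repression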
AHR activator – AHR activators, primary screen, cell-based, luminescence, luciferase reporter, human; Aryl hydrocarbon receptor (Homo sapiens), P35869; AHR-responsive luciferase reporter cells; activation, % at 5 µM; 320,000 compounds, 2.5% hits; AID 2796, 2010; in the data active = activation above about 47%;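 note: 0% = vehicle wells and 100% = reference agonist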
Target sequence (P35869 whole entry, looked up): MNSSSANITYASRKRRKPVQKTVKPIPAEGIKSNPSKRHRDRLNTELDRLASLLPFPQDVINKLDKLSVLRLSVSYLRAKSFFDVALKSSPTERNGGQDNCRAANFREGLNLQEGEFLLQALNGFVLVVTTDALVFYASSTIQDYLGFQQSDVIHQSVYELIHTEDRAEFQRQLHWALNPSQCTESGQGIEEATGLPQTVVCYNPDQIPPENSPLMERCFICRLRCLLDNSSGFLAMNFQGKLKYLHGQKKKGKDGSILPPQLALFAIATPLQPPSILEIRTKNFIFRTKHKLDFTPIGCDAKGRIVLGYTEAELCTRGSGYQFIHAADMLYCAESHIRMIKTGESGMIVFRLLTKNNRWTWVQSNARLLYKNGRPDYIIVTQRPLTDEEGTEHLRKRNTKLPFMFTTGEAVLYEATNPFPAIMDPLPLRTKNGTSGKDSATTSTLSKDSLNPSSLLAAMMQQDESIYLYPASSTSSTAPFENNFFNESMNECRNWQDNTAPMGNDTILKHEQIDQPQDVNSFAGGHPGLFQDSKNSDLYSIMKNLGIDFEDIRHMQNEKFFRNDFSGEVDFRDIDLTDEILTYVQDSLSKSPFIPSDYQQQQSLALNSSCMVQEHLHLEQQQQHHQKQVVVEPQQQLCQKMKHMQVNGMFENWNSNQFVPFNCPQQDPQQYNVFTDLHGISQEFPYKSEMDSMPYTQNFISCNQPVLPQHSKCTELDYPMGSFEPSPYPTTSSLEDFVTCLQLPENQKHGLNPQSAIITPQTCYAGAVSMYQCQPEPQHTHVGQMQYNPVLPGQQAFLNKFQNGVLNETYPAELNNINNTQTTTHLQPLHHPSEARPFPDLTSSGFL
Active calls of the source: *; ? = inconclusive; . = not tested or not shown.

SMILES	GAA850 FXN act	HSP90 inh	HSF1 inhib	HSF-1 act	NR0B1 inh	AHR activator
N/C(=N\OC(=O)c1ccc2c(c1)OCO2)c1ccncc1	5	-1	29	30	5.1*	26
O=C(NNc1nc2cc3c(cc2s1)OCO3)c1ccccc1	2	-1	-5	-8	0	61*
O=C(CN1CCN(C(=O)c2cccc(S(=O)(=O)N3CCCC3)c2)CC1)Nc1cccc(F)c1	0	.	.	.	-2	.
Cc1cccn2cc(-c3ccc(F)cc3)nc12	2	7	32	47	2	28
C[C@H](NC(=O)c1[nH]cnc1C(=O)N[C@@H](C)CO)c1ccccc1	-1	.	.	.	-1	.
CC(=O)Nc1cccc(NC(=O)CS(=O)(=O)c2cn(CC(=O)N3CCCC3)c3ccccc23)c1	2	-3	-7	6	0	0
O=C(O)c1cccc([N+](=O)[O-])c1C(=O)Nc1ccc2ccccc2c1	2	3	-24	-42	0	60*
O=C(Nc1cnc2ccccc2c1)c1cccc(-n2cnnn2)c1	2	1	11	23	3	59*
CN(C)c1cc(N/N=C/c2ccccc2C(F)(F)F)nc(N(C)C)n1	2	13	3	-5	0	55*
N/C(=N\OC(=O)c1ccccc1F)c1cccc([N+](=O)[O-])c1	4	11	22	43	5.4*	4
CCCCNC(=S)Nc1ccc(OC)nc1	3	-4	23	65*	2	3
Cc1cccc(NC(=O)CSc2cc(C)c(C#N)c3nc4ccccc4n23)c1	0	3	268	417*	-1	1
CCN(CC)c1ccc(/C=N/NC(=O)c2c[nH]c3ccccc23)cc1	5	-3	3	23	-1	50*
CCn1c(NC(=O)C2CCCCC2)nc2ccccc21	1	-3	4	-3	1	1
Fc1ccccc1Nc1nc(-c2ccncc2)nc2ccccc12	2	-5	-17	-16	0	56*
CN(C)c1ccc(/C=C/C=N/Nc2nc(N3CCOCC3)nc(N3CCOCC3)n2)cc1	-1	-2	57	79*	1	0
CSCCC(NC(=O)c1ccccc1Cl)C(=O)OCC(=O)N1CCCC1=O (stereo unspecified)	1	.	0	11	0	-1
CCOC(=O)c1ccc(NC(=O)C2C3CCCCC32)cc1 (stereo unspecified)	4	4	19	?	2	.
Clc1ccc(OCc2nc(-c3ccncc3)no2)c(Br)c1	5	-1	52	85*	4	6
COc1cc(Cl)c(C)cc1NC(=O)c1cccc(OC)c1OC	7	-4	30	32	0	58*
Cc1cc(NC(=O)CSCC(=O)N(C)Cc2cccc(Cl)c2)no1	0	.	3	0	1	1
Cc1ccc(C(=O)N/N=C/c2ccc([N+](=O)[O-])s2)cc1	-15	4	-70*	-72	-5	-1
CCSC1=N/C(=C\C=C2/Oc3ccccc3N2CC)C(=O)S1	2	0	2	-13	0	75*
COc1cc(CN2CCC(Cc3ccccc3)CC2)cc(OC)c1OC	0	-3	-6	-18	5.1*	.
CCOc1ccc(NC(=S)Nc2ccc3nsnc3c2)cc1	2	11	8	8	-2	51*
CC(=O)c1cccc(Nc2cc(C)nc3c(C)cc(C)cc23)c1	-2	-1	-7	-14	0	56*
COc1ccc(NC(=O)COc2ccc3c(c2)OCO3)cc1	2	-4	-21	-32	-1	2
O=C(NCCCn1ccnc1)c1ccc(Cl)cc1[N+](=O)[O-]	0	-1	-1	0	0	29

From PubChem
